Laboratory results: the supplement of paper PMC11732987, “Enantioselective OTUD7B fragment discovery through chemoproteomics screening and high-throughput optimisation” (Communications Chemistry, 2025)

Legend:
Test in all cases: log2 ratio of Biotin-Ahx-Ub-VS probe labelling (fragment/DMSO); higher = less target engagement (more negative = stronger competition), active = hit call of the paper (q ≤ 0.05, log2 ratio ≤ -1)
Conditions in all cases: compound concentration: 200 uM; treatment time: 3 h
USP34 = USP34 (UniProt Q70CQ2)
Outline: (§1)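 The table lists average log2 ratios of fragment over vehicle, from an unpaired t-test on global-median-normalised Spectronaut label-free quantities. Proteins with ≥2 unique peptides were used. Samples were HEK293T lysate (495 µg) treated in triplicate with fragment at 200 µM or vehicle for 3 h, then with Biotin-Ahx-Ub-VS (0.5 µM final) for 1 h, with labelled DUBs NeutrAvidin-enriched and run by diaPASEF LC-MS/MS.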

USP36 = molecular target: T1, USP36 (UniProt Q9P275)
T1 sequence (whole entry): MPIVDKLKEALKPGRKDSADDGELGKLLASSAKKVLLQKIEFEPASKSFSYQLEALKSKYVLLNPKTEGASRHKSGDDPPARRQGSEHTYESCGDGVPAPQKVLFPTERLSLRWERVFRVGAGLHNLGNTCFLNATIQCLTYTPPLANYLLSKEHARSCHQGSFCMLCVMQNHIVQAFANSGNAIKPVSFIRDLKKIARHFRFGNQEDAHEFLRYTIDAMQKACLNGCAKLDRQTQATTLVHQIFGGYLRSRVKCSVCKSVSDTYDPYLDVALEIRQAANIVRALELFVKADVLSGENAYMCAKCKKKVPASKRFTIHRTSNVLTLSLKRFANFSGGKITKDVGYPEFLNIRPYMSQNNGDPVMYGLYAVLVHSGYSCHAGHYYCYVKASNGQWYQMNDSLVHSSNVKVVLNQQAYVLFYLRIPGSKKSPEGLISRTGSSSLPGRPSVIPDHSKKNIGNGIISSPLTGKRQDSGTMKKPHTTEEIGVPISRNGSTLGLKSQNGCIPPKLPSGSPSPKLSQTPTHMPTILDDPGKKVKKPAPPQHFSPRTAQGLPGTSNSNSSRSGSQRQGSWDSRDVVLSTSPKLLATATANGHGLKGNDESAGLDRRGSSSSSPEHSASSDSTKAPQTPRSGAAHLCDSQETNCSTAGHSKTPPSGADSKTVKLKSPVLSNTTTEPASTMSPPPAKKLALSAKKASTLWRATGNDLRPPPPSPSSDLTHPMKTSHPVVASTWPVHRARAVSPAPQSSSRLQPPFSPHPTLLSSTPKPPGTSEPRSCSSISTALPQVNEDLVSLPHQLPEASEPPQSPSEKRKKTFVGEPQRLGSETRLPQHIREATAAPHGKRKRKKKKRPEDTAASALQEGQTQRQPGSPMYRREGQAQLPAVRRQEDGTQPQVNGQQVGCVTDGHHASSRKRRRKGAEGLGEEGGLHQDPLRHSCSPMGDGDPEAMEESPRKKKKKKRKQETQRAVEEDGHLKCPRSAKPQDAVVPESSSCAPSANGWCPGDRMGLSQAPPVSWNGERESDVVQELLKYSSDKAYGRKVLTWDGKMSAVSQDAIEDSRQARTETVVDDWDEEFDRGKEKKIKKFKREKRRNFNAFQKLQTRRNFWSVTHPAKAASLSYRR
Outline: as §1

USP38 = molecular target: T2, USP38 (UniProt Q8NB14)
T2 sequence (whole entry): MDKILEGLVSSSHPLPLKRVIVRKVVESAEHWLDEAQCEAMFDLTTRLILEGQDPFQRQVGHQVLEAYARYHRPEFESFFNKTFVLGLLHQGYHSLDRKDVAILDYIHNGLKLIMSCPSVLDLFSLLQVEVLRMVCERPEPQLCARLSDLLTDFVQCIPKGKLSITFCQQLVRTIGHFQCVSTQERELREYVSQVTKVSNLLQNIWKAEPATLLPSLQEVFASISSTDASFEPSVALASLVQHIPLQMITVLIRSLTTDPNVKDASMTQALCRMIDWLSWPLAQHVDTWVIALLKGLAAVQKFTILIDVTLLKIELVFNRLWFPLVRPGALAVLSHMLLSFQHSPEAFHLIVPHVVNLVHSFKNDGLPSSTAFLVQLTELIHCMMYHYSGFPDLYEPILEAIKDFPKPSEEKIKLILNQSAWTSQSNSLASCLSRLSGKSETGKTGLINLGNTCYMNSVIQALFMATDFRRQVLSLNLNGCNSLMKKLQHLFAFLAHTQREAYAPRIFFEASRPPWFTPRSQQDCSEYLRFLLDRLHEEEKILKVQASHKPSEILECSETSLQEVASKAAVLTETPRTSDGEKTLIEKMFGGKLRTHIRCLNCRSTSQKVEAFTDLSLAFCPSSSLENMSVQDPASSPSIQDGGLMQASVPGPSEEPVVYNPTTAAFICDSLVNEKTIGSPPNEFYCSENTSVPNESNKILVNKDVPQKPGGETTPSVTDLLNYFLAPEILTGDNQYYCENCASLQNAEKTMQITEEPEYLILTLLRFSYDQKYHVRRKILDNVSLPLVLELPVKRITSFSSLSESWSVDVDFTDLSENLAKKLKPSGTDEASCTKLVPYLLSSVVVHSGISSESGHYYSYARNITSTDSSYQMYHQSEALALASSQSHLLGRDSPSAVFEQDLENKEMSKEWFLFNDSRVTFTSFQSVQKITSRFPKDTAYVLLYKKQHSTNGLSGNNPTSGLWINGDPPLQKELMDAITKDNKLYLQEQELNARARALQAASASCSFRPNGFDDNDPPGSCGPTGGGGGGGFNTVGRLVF
Outline: as §1

USP39 = molecular target: T3, USP39 (UniProt Q53GS9)
T3 sequence (whole entry): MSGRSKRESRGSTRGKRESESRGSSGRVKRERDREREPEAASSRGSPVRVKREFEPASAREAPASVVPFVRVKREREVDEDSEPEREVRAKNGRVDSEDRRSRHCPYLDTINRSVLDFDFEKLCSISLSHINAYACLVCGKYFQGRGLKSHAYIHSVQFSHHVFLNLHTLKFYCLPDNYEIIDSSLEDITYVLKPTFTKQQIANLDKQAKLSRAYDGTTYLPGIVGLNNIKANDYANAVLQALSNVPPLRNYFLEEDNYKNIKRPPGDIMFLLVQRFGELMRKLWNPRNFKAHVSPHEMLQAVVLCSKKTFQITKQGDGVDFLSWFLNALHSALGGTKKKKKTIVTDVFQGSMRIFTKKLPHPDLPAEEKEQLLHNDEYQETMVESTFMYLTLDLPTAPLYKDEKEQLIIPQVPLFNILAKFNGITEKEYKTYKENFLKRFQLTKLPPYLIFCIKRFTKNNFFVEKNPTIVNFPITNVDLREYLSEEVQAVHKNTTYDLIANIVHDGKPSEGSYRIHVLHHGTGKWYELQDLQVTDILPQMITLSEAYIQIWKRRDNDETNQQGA
Outline: as §1

USP4 = molecular target: T4, USP4 (UniProt Q13107)
T4 sequence (whole entry): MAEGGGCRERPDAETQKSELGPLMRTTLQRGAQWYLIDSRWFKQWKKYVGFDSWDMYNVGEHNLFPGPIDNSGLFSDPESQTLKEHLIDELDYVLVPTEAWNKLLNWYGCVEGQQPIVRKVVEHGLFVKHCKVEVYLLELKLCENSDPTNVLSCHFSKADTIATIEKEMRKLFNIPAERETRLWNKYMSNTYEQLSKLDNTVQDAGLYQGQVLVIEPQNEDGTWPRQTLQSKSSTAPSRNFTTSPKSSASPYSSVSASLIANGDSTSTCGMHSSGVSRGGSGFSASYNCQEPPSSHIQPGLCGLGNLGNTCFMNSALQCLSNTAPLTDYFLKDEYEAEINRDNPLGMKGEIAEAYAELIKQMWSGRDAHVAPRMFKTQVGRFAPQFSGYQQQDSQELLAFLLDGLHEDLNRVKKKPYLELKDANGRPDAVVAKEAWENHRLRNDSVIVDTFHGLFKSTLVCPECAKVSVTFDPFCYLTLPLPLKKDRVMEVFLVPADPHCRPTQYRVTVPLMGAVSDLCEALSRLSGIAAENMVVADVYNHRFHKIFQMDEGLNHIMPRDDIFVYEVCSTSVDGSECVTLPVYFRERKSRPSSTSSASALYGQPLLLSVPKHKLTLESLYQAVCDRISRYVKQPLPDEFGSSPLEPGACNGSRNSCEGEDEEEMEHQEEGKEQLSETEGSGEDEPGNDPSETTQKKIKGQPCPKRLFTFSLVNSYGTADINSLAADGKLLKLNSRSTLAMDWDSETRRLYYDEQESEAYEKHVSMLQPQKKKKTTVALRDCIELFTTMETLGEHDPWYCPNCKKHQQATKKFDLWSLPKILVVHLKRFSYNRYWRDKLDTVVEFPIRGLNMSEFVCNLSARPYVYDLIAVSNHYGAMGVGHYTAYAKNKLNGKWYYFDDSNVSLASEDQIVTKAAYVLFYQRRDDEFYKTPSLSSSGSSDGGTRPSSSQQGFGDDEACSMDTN
Outline: as §1

Measured: log2 ratio of Biotin-Ahx-Ub-VS probe labelling

Sequence of USP34 (Q70CQ2 whole entry, the tested form may be a part): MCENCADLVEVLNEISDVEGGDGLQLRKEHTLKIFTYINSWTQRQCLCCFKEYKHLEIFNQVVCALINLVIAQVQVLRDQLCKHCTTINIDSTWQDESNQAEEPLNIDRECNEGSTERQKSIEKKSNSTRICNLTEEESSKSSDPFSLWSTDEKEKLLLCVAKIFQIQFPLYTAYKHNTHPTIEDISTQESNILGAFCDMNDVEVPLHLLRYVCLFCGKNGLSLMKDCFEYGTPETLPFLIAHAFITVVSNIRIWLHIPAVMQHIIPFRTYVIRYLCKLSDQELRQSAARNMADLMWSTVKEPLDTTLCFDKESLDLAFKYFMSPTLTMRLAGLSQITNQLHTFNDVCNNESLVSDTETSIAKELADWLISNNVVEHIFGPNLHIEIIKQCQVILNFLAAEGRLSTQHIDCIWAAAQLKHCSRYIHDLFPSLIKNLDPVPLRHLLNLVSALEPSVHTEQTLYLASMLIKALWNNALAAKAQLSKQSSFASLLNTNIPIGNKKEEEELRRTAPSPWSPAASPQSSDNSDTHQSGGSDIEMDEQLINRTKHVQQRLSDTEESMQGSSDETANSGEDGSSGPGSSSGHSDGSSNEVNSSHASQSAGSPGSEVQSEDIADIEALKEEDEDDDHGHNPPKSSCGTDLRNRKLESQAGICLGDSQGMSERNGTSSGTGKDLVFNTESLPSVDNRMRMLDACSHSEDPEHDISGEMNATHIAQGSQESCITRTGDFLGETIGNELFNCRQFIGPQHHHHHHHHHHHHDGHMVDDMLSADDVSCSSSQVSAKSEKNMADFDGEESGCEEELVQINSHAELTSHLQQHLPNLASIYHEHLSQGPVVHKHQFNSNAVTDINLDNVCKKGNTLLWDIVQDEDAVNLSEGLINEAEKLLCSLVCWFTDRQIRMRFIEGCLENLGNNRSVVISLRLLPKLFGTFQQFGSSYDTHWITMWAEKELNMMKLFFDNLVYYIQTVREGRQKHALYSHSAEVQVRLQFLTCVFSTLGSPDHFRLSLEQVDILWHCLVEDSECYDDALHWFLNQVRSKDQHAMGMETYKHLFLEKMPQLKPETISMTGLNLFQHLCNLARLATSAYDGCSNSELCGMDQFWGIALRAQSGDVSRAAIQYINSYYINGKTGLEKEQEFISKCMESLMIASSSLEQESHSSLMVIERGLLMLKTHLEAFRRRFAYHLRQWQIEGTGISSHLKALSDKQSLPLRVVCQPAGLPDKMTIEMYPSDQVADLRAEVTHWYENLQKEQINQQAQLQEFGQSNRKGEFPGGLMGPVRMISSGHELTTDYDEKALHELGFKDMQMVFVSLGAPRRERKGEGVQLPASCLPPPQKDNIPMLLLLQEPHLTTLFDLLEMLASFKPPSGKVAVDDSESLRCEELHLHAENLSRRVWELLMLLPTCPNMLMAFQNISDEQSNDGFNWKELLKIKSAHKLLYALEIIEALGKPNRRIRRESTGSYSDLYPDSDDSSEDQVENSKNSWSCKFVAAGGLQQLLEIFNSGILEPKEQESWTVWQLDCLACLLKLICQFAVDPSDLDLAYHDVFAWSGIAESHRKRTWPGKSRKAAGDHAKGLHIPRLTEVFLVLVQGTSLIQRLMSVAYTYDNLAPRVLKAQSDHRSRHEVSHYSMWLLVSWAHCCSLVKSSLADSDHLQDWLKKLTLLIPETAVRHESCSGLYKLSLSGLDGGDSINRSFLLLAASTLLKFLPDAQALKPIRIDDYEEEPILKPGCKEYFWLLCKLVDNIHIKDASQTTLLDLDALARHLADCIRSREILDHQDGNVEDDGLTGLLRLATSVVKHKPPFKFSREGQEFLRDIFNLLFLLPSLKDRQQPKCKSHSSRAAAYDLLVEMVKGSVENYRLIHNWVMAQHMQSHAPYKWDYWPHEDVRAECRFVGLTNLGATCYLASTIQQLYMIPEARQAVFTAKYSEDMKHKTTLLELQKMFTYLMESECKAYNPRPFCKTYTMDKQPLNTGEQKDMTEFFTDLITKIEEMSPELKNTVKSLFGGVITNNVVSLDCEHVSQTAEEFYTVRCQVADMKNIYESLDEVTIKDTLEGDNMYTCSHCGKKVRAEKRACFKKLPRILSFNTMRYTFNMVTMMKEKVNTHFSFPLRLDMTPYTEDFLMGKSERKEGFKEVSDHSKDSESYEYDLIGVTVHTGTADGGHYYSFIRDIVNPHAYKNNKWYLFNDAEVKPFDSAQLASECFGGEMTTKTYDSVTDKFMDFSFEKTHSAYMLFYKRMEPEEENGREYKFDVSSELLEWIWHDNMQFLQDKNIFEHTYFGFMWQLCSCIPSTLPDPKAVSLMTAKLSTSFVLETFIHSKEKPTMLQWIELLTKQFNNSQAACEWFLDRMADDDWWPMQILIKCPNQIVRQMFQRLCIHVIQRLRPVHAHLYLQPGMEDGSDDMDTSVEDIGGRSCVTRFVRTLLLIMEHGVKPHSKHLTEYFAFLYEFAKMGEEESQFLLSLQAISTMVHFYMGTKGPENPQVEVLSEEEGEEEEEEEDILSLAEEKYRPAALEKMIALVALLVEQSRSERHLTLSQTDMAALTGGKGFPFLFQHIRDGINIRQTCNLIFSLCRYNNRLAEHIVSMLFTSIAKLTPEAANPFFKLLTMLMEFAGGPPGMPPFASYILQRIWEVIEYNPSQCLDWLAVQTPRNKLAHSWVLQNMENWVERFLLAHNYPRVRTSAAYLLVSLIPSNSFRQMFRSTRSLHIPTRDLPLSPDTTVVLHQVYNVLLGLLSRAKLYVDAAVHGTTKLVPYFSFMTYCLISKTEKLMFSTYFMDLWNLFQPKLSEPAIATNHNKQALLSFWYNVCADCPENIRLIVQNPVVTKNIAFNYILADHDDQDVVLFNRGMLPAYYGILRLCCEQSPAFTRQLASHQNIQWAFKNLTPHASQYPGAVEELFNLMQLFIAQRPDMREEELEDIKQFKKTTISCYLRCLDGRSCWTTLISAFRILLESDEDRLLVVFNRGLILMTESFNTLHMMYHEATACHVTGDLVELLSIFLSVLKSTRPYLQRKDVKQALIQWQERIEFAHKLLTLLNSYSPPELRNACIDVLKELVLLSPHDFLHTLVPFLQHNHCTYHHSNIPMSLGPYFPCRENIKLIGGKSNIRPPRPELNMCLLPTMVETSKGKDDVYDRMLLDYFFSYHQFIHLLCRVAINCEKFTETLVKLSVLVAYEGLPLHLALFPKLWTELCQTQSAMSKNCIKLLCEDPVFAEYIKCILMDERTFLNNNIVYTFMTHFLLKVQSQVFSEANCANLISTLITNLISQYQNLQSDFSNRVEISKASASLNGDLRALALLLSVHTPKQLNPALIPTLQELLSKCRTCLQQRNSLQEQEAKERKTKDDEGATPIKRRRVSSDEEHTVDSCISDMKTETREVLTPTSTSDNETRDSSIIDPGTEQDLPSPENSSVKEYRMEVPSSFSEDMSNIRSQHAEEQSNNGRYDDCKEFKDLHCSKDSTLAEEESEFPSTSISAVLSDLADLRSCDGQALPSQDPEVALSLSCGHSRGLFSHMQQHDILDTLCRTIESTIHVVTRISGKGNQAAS

Cc1c(C#N)c(NC(=O)CCl)n(Cc2ccco2)c1C
inactive: USP34 -0.304 | USP36 -0.0578 | USP38 -0.297 | USP39 -0.162 | USP4 -0.372
